Inconclusive results are not listed. Calls of active or inactive are those of the source. Unless noted, calls come from the whole dose curve; as a rule, active = well fitted curve in either direction with a large enough effect (not every such curve was filed as active); inconclusive = small, poorly fitted or top-dose-only effect, or another doubt; inactive = flat fitted curve, though single readings scatter.
Experiments:
[1] = target: Lysosomal acid glucosylceramidase (Homo sapiens) (UniProt P04062); experiment: Glucocerebrosidase-p2 (AID 348; in the data active = potency below about 10 µM; note: potency is the fitted concentration of half-maximal effect); conditions: purified GBA, blue fluorogenic substrate, 40 min
Summary of the method: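 Compounds titrated from 0.6 nM upwards against 0.2 nM enzyme in pH 5.9 citric acid/KH2PO4, taurocholate, tween-20; blue fluorogenic substrate 80 uM, 40 min room temperature, stopped and read Ex 365/Em 440 for AC50.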

[2] = AP1 Signaling Pathway (AID 357); conditions: ME-180 AP-1-bla reporter, EGF-induced, beta-lactamase ratio, 5 h; at 7.69 µM (top of the series) unless noted;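 note: ME-180 reporter cells stimulated with EGF at its EC50 level; % is set by controls: 0 for no effect and ±100 for the full control effect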
Summary of the method: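 In this screen, ME-180 cells in Opti-MEM with 0.5% dialyzed FBS received EC50 EGF and compound titrations for 5 h. AP-1 reporter beta-lactamase was detected via CCF4 ratio, giving AC50 for positive and negative modulators.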

[3] = NFAT Signaling Pathway (AID 444); conditions: Jurkat NFAT-bla M1, carbachol, beta-lactamase ratio, 5 h; at 7.69 µM (top of the series) unless noted;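 note: carbachol stimulus at about its EC50 of 1 µM final; % is set by controls: 0 for no effect and ±100 for the full control effect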
Summary of the method: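 Jurkat cells with NFAT-driven β-lactamase reporter and co-expressed M1 receptor, stimulated with carbachol (final 1 uM, ~EC50), compound titration, 5 h at 37 °C. CCF4 loaded 1 h at RT; 460/530 nm ratio gave %activity and AC50.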

[4] = Stat Signaling Pathway (AID 446); conditions: ME-180 SIE beta-lactamase reporter, IL-6 stimulated, 5 h; at 7.69 µM (top of the series) unless noted;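 note: ME-180 cervical cancer cells given 40 pM IL-6 alongside compound; SIE-controlled beta-lactamase reporter measured as 460/530 nm FRET emission ratio; % is set by controls: 0 for no effect and ±100 for the full control effect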
Summary of the method: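 ME-180 SIE-bla cells; overnight plating; cpd + IL-6 40 pM, 5 h, 37 C; LiveBLAzer 2.5 h RT; 460/530 nm emission ratio. Normalized to 300 pM IL-6 and 125 nM JAK inhibitor controls.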

[5] = target: Glucocorticoid receptor (Homo sapiens) (UniProt P04150); experiment: GR-GFP Redistribution (AID 450;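 active = compounds whose dose series gives a full or clear partial fitted curve of increased nuclear translocation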; note: potency is the fitted concentration of half-maximal effect); conditions: U2OS GR-GFP nuclear translocation, laser cytometry, 2 h
[6] = target: Glucocorticoid receptor (Homo sapiens) (UniProt P04150); experiment: GR-EFC Redistribution (AID 451; calls by dose curve; note: potency is the fitted concentration of half-maximal effect); conditions: CHO-K1 GR-EFC translocation, beta-gal luminescence, 2 h
Summary of the method: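 CHO-K1 cells expressing nuclear EA and GR-ED fragments of b-gal; compounds titrated up to 46 uM final, 2 h at 37 C. GR nuclear translocation read as complemented b-gal luminescence after 1 h RT detection.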

[7] = target: Mitogen-activated protein kinase 10 (Mus musculus) (UniProt Q61831); experiment: JNK3 AlphaScreen Assay (AID 530); conditions: JNK3 lysate, c-Jun phosphorylation; series mostly up to 11.4 µM;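 note: kinase came from lysate of stimulated human HepG2 cells; signal reports phosphorylation of biotinylated GST-cJun 1-79 at Ser73 with 10 µM ATP; % is set by controls: 0 for no effect and ±100 for the full control effect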
Summary of the method: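 Pre-activated (IL-1β/TNFα) JNK3 in HepG2 lysates phosphorylates biotin-GST-cJun(1-79), 10 uM ATP; anti-phospho-cJun(Ser73) AlphaScreen read at room temperature, pH 7.6 Tris buffer. Compounds pre-incubated 15 min as titrations.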

[8] = target: 3',5'-cyclic-AMP phosphodiesterase 4B (Homo sapiens) (UniProt Q07343); experiment: qHTS Assay for Inhibitors of PDE-IV (AID 607; active = well fitted activation curve with a large enough effect in the main read-out, with a control signal flat, not every such curve was filed as active; note: % of control where 0% means no effect); conditions: HEK293 ACTOne CNG channel cells, membrane potential fluorescence; series mostly up to 22.9 µM
Summary of the method: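 ACTOne HEK293 cells carry a modified cAMP-gated CNG channel and express endogenous PDE4; plated 1000 cells/well, compounds up to 22.9 uM final. Membrane-potential dye fluorescence (ex 535/em 590) was read; parental cells received 10 uM forskolin + 100 uM RO 20-1724.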

[9] = target: Cytochrome P450 2D6 (Homo sapiens) (UniProt P10635); experiment: qHTS Assay for Inhibitors and Substrates of Cytochrome P450 2D6 (AID 891; active = well fitted curve in the direction sought with a large enough effect; an effect the other way counts as inactive or inconclusive; note: nearly all actives have a fitted effect of over 60% in size; note: potency is the fitted concentration of half-maximal effect); conditions: recombinant CYP2D6, luciferin-ME EGE luminescence; series mostly up to 11.4 µM
Summary of the method: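 Human CYP2D6 (5 nM) with 30 uM Luciferin-ME EGE (at Km) in 100 mM KPO4, compound preincubated 10 min, then NADPH regeneration system for 60 min at room temperature. Luciferin read by luminescence; normalized to 1.43 uM quinidine.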

[10] = qHTS Assay for Identification of Small Molecule Agonists for Hypoxia Response Element Signaling Pathway (AID 914; active = well fitted activation curve with a large enough effect in the signal ratio, with a control signal flat, not every such curve was filed as active; the % refers to the signal ratio; note: % of control where 0% means no effect); conditions: ME-180 (cervical carcinoma) HRE-bla reporter, beta-lactamase ratio, CoCl2, 17 h; activation: active compounds read high
Summary of the method: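 Reporter activity (beta-lactamase, CCF4 460nm/530nm ratio) in HRE-bla ME-180 cells is recorded after 17 h compound exposure with EC50 CoCl2 at 37 degrees Celsius. AC50 values come from titration data.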

[11] = target: Cytochrome P450 2C19 (Homo sapiens) (UniProt P33261); experiment: qHTS Assay for Inhibitors and Substrates of Cytochrome P450 2C19 (AID 899; active = well fitted curve in the direction sought with a large enough effect; an effect the other way counts as inactive or inconclusive; note: nearly all actives have a fitted effect of over 60% in size; note: potency is the fitted concentration of half-maximal effect); conditions: recombinant CYP2C19, luciferin-H EGE luminescence; series mostly up to 11.4 µM
Summary of the method: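 Luminescent read-out of luciferin formed from Luciferin-H EGE (10uM, equal to KM). Enzyme 5nM in 50mM KPO4; compound added, 10 min at 37C, then NADPH regenerating system for 60 min at 37C. Full inhibition defined by 57uM ketoconazole.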

[12] = target: Cytochrome P450 3A4 (Homo sapiens) (UniProt P08684); experiment: qHTS Assay for Activators of Cytochrome P450 3A4 (AID 885; active = well fitted curve in the direction sought with a large enough effect; an effect the other way counts as inactive or inconclusive; note: nearly all actives have a fitted effect of over 65% in size); conditions: recombinant CYP3A4, Luciferin-PPXE luminescence, 60 min; series mostly up to 11.4 µM
Summary of the method: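 20nM CYP3A4 + 25uM Luciferin-PPXE (=KM), 200mM KPO4; cpd 10 min RT; NADPH regen, 60 min RT; stop w/ detection buffer, 20 min; luminescence. Normalized to 57 uM ketoconazole.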

Cytochrome P450 2C19 (Homo sapiens), sequence (P33261 whole entry, looked up): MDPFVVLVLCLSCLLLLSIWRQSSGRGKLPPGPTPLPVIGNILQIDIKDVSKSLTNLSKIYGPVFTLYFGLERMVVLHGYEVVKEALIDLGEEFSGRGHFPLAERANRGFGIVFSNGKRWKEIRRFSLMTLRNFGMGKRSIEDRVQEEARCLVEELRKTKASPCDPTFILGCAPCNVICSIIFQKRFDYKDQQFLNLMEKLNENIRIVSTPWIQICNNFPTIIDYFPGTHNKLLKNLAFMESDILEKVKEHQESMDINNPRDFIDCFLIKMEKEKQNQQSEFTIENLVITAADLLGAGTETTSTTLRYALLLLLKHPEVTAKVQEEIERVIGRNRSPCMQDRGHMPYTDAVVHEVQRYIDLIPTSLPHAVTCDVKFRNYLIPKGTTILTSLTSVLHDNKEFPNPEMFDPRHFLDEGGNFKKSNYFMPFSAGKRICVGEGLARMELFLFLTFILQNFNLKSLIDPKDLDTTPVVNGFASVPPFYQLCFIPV
3',5'-cyclic-AMP phosphodiesterase 4B (Homo sapiens), sequence (Q07343 whole entry, looked up): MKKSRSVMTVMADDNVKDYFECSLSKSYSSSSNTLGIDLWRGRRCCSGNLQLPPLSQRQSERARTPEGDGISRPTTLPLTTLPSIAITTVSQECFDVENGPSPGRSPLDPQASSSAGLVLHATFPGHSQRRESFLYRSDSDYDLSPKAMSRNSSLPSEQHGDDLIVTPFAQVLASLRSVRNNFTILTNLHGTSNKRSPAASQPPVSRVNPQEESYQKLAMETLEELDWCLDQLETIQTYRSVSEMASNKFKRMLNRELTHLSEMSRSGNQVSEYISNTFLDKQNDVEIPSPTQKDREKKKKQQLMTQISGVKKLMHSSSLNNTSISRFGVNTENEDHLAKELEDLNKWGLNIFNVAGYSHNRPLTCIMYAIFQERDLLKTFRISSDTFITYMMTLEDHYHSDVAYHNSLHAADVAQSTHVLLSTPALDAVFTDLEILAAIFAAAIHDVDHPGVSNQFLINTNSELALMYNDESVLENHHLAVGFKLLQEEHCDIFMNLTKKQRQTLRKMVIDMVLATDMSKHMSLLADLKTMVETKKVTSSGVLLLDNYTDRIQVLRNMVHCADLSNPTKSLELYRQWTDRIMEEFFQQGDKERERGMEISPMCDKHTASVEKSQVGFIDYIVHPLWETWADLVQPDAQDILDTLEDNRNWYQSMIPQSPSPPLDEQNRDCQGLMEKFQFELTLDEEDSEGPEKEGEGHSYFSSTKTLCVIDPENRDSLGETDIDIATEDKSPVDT
Cytochrome P450 2D6 (Homo sapiens), sequence (P10635 whole entry, looked up): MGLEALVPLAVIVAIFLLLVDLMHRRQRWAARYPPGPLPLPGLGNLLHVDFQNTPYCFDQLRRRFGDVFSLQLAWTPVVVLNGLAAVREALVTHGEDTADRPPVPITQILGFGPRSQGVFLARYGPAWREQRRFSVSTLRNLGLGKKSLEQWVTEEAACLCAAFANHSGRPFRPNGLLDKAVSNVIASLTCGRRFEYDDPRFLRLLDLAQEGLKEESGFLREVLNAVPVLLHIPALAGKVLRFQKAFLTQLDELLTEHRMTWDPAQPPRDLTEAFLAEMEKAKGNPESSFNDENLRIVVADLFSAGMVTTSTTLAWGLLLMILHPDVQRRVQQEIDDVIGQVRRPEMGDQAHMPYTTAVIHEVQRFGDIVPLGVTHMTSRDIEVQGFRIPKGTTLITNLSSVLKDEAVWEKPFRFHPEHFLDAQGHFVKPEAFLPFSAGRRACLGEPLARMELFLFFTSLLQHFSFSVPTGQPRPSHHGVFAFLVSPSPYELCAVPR
Glucocorticoid receptor (Homo sapiens), sequence (P04150 whole entry, looked up, the tested form may be a part): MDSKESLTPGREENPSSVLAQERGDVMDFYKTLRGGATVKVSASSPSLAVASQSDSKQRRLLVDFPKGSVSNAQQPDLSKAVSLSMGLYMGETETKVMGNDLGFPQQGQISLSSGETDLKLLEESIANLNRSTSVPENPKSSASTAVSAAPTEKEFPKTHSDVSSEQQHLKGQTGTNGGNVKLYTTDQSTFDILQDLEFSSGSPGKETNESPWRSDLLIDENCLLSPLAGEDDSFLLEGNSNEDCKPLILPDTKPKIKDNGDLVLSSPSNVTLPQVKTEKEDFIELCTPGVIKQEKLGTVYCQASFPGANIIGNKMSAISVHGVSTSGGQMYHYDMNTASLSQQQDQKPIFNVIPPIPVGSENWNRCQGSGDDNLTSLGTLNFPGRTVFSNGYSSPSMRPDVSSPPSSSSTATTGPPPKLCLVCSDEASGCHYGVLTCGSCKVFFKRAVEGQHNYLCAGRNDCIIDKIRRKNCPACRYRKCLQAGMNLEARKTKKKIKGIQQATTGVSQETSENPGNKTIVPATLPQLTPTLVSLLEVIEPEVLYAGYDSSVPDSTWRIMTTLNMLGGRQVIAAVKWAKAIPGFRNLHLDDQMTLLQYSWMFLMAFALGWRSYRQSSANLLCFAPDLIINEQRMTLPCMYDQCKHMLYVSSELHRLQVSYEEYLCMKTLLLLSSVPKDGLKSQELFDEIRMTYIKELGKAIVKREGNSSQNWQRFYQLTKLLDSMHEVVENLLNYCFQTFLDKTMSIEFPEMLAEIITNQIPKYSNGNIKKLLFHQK
Lysosomal acid glucosylceramidase (Homo sapiens), sequence (P04062 whole entry, looked up): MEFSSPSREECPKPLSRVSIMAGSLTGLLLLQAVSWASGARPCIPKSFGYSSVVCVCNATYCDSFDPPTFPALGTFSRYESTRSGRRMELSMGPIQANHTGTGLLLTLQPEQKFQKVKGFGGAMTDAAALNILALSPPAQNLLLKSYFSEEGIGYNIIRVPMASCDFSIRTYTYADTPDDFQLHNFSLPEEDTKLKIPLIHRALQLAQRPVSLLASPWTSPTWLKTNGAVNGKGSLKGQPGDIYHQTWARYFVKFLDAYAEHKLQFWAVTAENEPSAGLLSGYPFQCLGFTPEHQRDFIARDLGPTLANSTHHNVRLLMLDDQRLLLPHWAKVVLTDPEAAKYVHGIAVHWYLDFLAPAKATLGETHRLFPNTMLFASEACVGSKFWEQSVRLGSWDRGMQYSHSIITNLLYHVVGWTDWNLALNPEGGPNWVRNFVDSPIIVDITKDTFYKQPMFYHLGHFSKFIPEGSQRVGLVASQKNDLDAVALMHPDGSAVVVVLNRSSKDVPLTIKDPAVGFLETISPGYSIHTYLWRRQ
Cytochrome P450 3A4 (Homo sapiens), sequence (P08684 whole entry, looked up): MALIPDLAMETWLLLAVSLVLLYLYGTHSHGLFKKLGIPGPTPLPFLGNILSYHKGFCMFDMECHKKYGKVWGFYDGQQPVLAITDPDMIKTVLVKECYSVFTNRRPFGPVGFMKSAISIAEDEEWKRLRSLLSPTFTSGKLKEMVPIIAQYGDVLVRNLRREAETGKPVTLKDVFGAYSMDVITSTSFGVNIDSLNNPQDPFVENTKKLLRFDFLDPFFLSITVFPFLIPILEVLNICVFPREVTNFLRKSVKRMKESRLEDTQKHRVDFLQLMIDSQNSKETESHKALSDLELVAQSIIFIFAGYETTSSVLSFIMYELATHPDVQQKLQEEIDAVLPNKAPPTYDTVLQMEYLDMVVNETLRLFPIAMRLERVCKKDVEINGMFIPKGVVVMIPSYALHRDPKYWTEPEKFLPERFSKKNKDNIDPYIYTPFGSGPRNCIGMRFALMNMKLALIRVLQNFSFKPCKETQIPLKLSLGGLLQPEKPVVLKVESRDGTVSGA

Clc1ccc2c(N3CCC(CCC4CCN(c5ncnc6cc(Cl)ccc56)CC4)CC3)ncnc2c1
inactive: Potency [1] > 11.4 µM | activity change, negative = inhibition [2] 0.285% | activity change, negative = inhibition [3] 0.959% | activity, negative = inhibition [4] 0.136% | Potency [5] > 46 µM | Potency [6] > 9.22 µM | Potency [7] | Potency [8]
active: Potency [9] 0.794 µM

OCCCNCc1ccncc1
inactive: Potency [1] > 11.4 µM | activity change, negative = inhibition [2] -2.93% | activity change, negative = inhibition [3] 5.43% | activity, negative = inhibition [4] -6.9% | Potency [5] > 46 µM | Potency [6] > 9.22 µM | Potency [7] | Potency [8] | activation [10] 1.84%

COc1ccc(N(CC(=O)O)N=O)cc1
inactive: Potency [1] > 11.4 µM | activity change, negative = inhibition [2] 1.5% | activity change, negative = inhibition [3] 11.2% | activity, negative = inhibition [4] 2.83% | Potency [5] > 46 µM | Potency [6] > 9.22 µM | Potency [7] | Potency [8] | Potency [11] | activation [10] 10.3%

CC(C)C(O)(C(C)C)C(C)C
inactive: Potency [1] > 11.4 µM | activity change, negative = inhibition [2] 7.29% | activity change, negative = inhibition [3] 3.44% | activity, negative = inhibition [4] 13.2% | Potency [5] > 46 µM | Potency [6] > 9.22 µM | Potency [7] | Potency [8] | Potency [11]

Cn1c(=O)c2c(nc(N/N=C\c3ccccc3C(=O)O)n2C)n(C)c1=O
inactive: Potency [1] > 11.4 µM | activity change, negative = inhibition [2] -10.8% | activity change, negative = inhibition [3] 5.57% | activity, negative = inhibition [4] 3.2% | Potency [5] > 46 µM | Potency [6] > 9.22 µM | Potency [7] | Potency [8] | Potency [11]

c1ccc(-c2cnc(-c3ccc(-c4ncc(-c5ccccc5)o4)cc3)o2)cc1
inactive: Potency [1] > 11.4 µM | activity change, negative = inhibition [2] -0.667% | activity change, negative = inhibition [3] 14.2% | activity, negative = inhibition [4] -0.742% | Potency [5] > 46 µM | Potency [6] > 9.22 µM | Potency [7] | Potency [8] | activation [10] 15%

O=c1[nH]c(SCc2cccc([N+](=O)[O-])c2)nc2nc[nH]c12
inactive: Potency [1] > 11.4 µM | activity change, negative = inhibition [2] -0.65% | activity change, negative = inhibition [3] -8.58% | activity, negative = inhibition [4] 8.09% | Potency [5] > 46 µM | Potency [6] > 9.22 µM | Potency [7] | Potency [8] | Potency [12] | Potency [11]

c1ccc2sc(SCN(C3CCCCC3)C3CCCCC3)nc2c1
inactive: Potency [1] > 11.4 µM | activity change, negative = inhibition [2] 4.99% | activity change, negative = inhibition [3] -7.96% | activity, negative = inhibition [4] -3.43% | Potency [5] > 46 µM | Potency [6] > 9.22 µM | Potency [7] | Potency [8]
active: Potency [9] 1.58 µM

O=[N+]([O-])c1cccc(/C=N\NC2=CS(=O)(=O)C=C2)c1
inactive: Potency [1] > 11.4 µM | activity change, negative = inhibition [2] 4.95% | activity change, negative = inhibition [3] 14.6% | activity, negative = inhibition [4] 5.97% | Potency [5] > 46 µM | Potency [6] > 9.22 µM | Potency [7] | Potency [8] | activation [10] 1.06%

CC(C)(C)c1c2c(c(C(C)(C)C)c3c1OCN(Cc1ccccc1)C3)OCN(Cc1ccccc1)C2
inactive: Potency [1] > 11.4 µM | activity change, negative = inhibition [2] 0.594% | activity change, negative = inhibition [3] 0.0878% | activity, negative = inhibition [4] -2.37% | Potency [5] > 46 µM | Potency [6] > 9.22 µM | Potency [7] | Potency [8] | Potency [11]

N#Cc1c(NC(=O)CCC(=O)O)ccc2ccccc12
inactive: Potency [1] > 11.4 µM | activity change, negative = inhibition [2] -3.75% | activity change, negative = inhibition [3] 18.9% | activity, negative = inhibition [4] 4.61% | Potency [5] > 46 µM | Potency [6] > 9.22 µM | Potency [7] | Potency [8] | Potency [11] | activation [10] 3.84%

CC(C)[C@](N)(C(=O)O)c1ccccc1
inactive: Potency [1] > 11.4 µM | activity change, negative = inhibition [2] -9.87% | activity change, negative = inhibition [3] 5.98% | activity, negative = inhibition [4] 29.8% | Potency [5] > 46 µM | Potency [6] > 9.22 µM | Potency [7] | Potency [8] | Potency [9]

NS(=O)(=O)c1cc(C(=O)O)c(Cl)c([N+](=O)[O-])c1Cl
inactive: Potency [1] > 11.4 µM | activity change, negative = inhibition [2] 10.9% | activity change, negative = inhibition [3] 18.5% | activity, negative = inhibition [4] 13.1% | Potency [5] > 46 µM | Potency [6] > 9.22 µM | Potency [7] | Potency [8] | Potency [9] | Potency [11]

CC1(C)[C@@H]2CC[C@@]1(CS(=O)(=O)Nc1ccccc1)C(=O)C2
inactive: Potency [1] > 11.4 µM | activity change, negative = inhibition [2] -11.4% | activity change, negative = inhibition [3] 4.16% | activity, negative = inhibition [4] -7% | Potency [5] > 46 µM | Potency [6] > 9.22 µM | Potency [7] | Potency [8]
active: Potency [11] 2 µM
